# Measured values reported in PubChem BioAssay.
# “And” between values parts separate entries of the source, which are not always exact repeats. Identical values can stand only once. The source made the active and inactive calls.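 How the source made its calls, unless noted: active means compounds whose cell count with miR-34 switched on is under 0.7 times the count with it off; inactive means the rest.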
# Key:
# [1] = hESC survival regulators, cell-based (AID 493140; call rule not given here;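 further: cells exposed to compounds for four days before counting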); settings: human embryonic stem cell survival screen; stronger effect = higher value
# [2] = stimulators of nuclear beta-catenin in C2C12, primary screen, imaging, WNT3A-conditioned medium, mouse C2C12, NPC library (AID 1117326; in the data active means nuclear beta-catenin stimulation mostly above about 4.2%, no sharp cut-off; inactive means mostly below about 10%); settings: stronger effect = higher value
# [3] = stimulators of insulin release from INS-1E, primary screen, cell-based, 5 mM glucose, NPC library (AID 1117329;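 active means compound raises insulin release from rat beta cells at 5 mM glucose, no numeric limit stated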); settings: rat INS-1E insulin secretion, at 10 µM, stronger effect = higher value
# [4] = growth inhibition of GSK3B-pretreated HCT116 cells – cell-based, CellTiter-Glo, 0.2 to 20 µM (AID 1117336;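 active means compounds lowering colon cancer cell viability after pretreatment blocking the GSK3B kinase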); settings: HCT116 viability after GSK3B inhibitor, at 20 µM, stronger effect = higher value
# [5] = inhibition of endothelial tube formation, primary screen, imaging, VEGF stimulated, CD31 staining, tube area, NPC library (AID 1117340;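 active means compound that reduces growth-factor-driven endothelial tube area in a mixed cell culture, no cutoff stated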); settings: VEGF-stimulated ADSC/ECFC co-culture, at 10 µM, stronger effect = higher value
# [6] = glucagon-like peptide 1 release enhancers, primary assay, NCI-H716 cell line, NPC library (AID 1117341;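 active means compound raises GLP1 secretion from the human gut endocrine cells, with no numeric limit stated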); settings: NCI-H716 cells, at 10 µM, stronger effect = higher value
# [7] = HCT116 colon cancer cell growth inhibition, primary screen, CellTiter-Glo luminescence, NPC library (AID 1117342;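 active means compounds that lower survival of HCT116 colon cancer cells in the luminescence readout, no numeric limit stated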); settings: at 20 µM (top of the series)
# [8] = CellTiter-Glo luminescent readout of SW480 viability loss, NPC library primary (AID 1117343;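 active means compounds that lower viability of the colon cancer cells in the luminescence readout, with no numeric limit stated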); settings: CellTiter-Glo luminescence; at 20 µM (top of the series) unless noted
# [9] = decreased DLD-1 cellular survival, CellTiter-Glo luminescent readout, NPC compound collection, primary HTS (AID 1117346;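 active means compounds that lower survival of DLD-1 colon cancer cells in the luminescence readout, no cutoff given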); settings: DLD-1 viability, CellTiter-Glo luminescence; at 20 µM (top of the series)
# [10] = differential killing of epithelial or mesenchymal cells, primary screen, imaging, PC-3E GFP, TEM4-18 mCherry, co-culture (AID 1345086;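 active means compounds killing one labelled cell type while sparing the other, by normalised counts and ratio limits, not self-fluorescent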;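 on all read-outs here: cells exposed to compound for 72 h before imaging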;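 on red/green cell ratio (normalised): normalised mesenchymal count divided by normalised epithelial count so high means epithelial killing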); settings: imaging cell counts, at 1 µM; for red/green cell ratio (normalised): actives lie on both sides, counts scaled to control wells, 1 = unselective
# [11] = sensitizers of A549 cells to miR-34 induction, primary screen, imaging, A549 dox-inducible miR-34, nuclei and caspase counts (AID 1347080); settings: A549 miR-34 inducible, Hoechst nuclei count, 48 h
# [12] = survival rescue of mitochondrial mutant cells in low glucose, primary screen, MELAS cybrids, Rieske KO mouse fibroblasts, CellTiter-Glo (AID 1508586;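 active means mean z-score across replicates of 1.96 or higher in either the MELAS or the Rieske mutant cell line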;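 further: z relative to plate mean and SD of compound and empty wells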)
# [13] = target: NAD(+) hydrolase SARM1 (Homo sapiens) (UniProt Q6SZW1); assay: SARM1 TIR NADase inhibitors, cell lysate, NAD-Glo luminescence (AID 1508614;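 active means compound whose remaining NAD level is above about 45 nM, limit read from the data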); settings: SAM-TIR HEK293T lysate NADase, at 1 µM, stronger effect = higher value
# [14] = liver-stage malaria parasite growth inhibition, primary screen, cell-based, HepG2, luciferase luminescence, HepG2 viability (AID 624349; in the data active means parasite load remaining mostly below about 12%, no sharp cut-off; inactive means mostly above about 10%;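 further: 100% = mean of DMSO negative control wells on the same plate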); settings: P. berghei liver stage in HepG2, luciferase luminescence, concentration not given here; parasite load remaining: stronger effect = lower value; viability: measured here: HepG2 viability without parasites
# [15] = measured here: epithelial PC-3E GFP cell survival
# [16] = measured here: mesenchymal TEM4-18 mCherry cell survival
# [17] = stronger effect = lower value, cell number ratio, induced over uninduced
# [18] = measured here: relative caspase fold change +Dox/-Dox
# [19] = measured here: total cells with miR-34 induction, stronger effect = lower value
# [20] = measured here: total cells without miR-34 induction
# [21] = MELAS cybrid survival, CellTiter-Glo 48 h, stronger effect = higher value
# [22] = Rieske KO mouse fibroblast survival, CellTiter-Glo 72 h
# Chain of NAD(+) hydrolase SARM1 (Homo sapiens) (Q6SZW1 whole entry, looked up): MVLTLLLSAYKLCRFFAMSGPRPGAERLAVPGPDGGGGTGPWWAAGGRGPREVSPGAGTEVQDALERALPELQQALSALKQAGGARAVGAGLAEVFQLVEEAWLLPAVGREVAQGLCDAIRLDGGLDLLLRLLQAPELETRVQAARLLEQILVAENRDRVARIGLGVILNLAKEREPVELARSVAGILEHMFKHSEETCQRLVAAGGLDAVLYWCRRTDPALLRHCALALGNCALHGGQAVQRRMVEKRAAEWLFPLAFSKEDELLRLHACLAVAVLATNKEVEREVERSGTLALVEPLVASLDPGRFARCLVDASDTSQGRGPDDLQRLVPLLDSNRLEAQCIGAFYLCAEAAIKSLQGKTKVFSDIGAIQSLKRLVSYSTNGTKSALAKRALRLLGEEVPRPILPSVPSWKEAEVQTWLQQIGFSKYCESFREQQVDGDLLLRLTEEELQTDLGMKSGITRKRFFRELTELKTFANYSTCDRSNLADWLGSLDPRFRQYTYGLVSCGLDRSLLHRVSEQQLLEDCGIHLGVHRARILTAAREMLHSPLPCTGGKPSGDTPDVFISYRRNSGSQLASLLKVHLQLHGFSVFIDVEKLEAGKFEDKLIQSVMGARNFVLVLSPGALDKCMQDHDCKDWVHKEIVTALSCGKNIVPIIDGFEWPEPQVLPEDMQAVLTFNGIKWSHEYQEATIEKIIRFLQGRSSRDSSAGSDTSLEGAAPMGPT
smiles,measurement,setting,value
CN(C(=O)CN(CCO)CC(=O)N(C)C(C)(C)Cc1ccccc1)C(C)(C)Cc1ccccc1,survival,[1],8.83 (inactive)
same,nuclear beta-catenin stimulation,[2]; at 10 µM,9.4% (inactive)
same,nuclear beta-catenin stimulation,"[2]; stimulation, at 2 µM",3.2%
same,insulin secretion stimulation,[3],1.4% (inactive)
same,viability decrease,[4],-33.9% (inactive)
same,tube area decrease,[5],2.2% (inactive)
same,GLP1 secretion stimulation,[6],107% (active)
same,inhibition of viability,[7],59.3% (active)
same,viability decrease (inhibition),[8],124% (active)
same,viability decrease (inhibition),[9],104% (active)
same,red/green cell ratio (normalised),[10],1.14 (inactive)
same,normalised cell number,[10]; [15],1.13
same,normalised cell number,[10]; [16],1.29
same,fold change,[11]; [17],0.876 (inactive) and 0.908 (inactive)
same,fold change,[11]; [18],1.3 and 4.08
same,cell count,[11]; [19],7940 and 11300
same,cell count,[11]; [20],9070 and 12400
same,z-score,[12]; [21],0.165 (inactive)
same,z-score,[12]; [22],-0.15
same,remaining NAD,[13],10 nM (inactive)
O=C(O)Cc1ccc(-c2ccccc2)cc1,survival,[1],7.67 (inactive)
same,parasite load remaining,[14],98.2% (inactive)
same,viability,[14],99.7%
same,nuclear beta-catenin stimulation,[2]; at 10 µM,-0.4% (inactive)
same,nuclear beta-catenin stimulation,"[2]; stimulation, at 2 µM",0.3%
same,insulin secretion stimulation,[3],-1.1% (inactive)
same,viability decrease,[4],-34.7% (inactive)
same,tube area decrease,[5],6.9% (inactive)
same,GLP1 secretion stimulation,[6],1.7% (inactive)
same,inhibition of viability,[7],2.33% (inactive)
same,viability decrease (inhibition),[8],7.7% (inactive)
same,viability decrease (inhibition),[9],-10.7% (inactive)
same,red/green cell ratio (normalised),[10],0.72 (inactive)
same,normalised cell number,[10]; [15],1.44
same,normalised cell number,[10]; [16],1.04
same,fold change,[11]; [17],0.915 (inactive)
same,fold change,[11]; [18],1.39
same,cell count,[11]; [19],9920
same,cell count,[11]; [20],10800
same,z-score,[12]; [21],0.702 (inactive)
same,z-score,[12]; [22],-0.122
same,remaining NAD,[13],10 nM (inactive)
CCN(CC)CCNC(C(=O)OCCC(C)C)c1ccccc1 (stereo unspecified),nuclear beta-catenin stimulation,[2]; at 10 µM,-0.8% (inactive)
same,nuclear beta-catenin stimulation,"[2]; stimulation, at 2 µM",-0.5%
same,insulin secretion stimulation,[3],32.4% (active)
same,viability decrease,[4],6.1% (inactive)
same,tube area decrease,[5],-3.9% (inactive)
same,GLP1 secretion stimulation,[6],8.2% (inactive)
same,inhibition of viability,[7],0.2% (inactive)
same,viability decrease (inhibition),[8],26.1% (inactive)
same,viability decrease (inhibition),[9],9.9% (inactive)
same,red/green cell ratio (normalised),[10],1.16 (inactive)
same,normalised cell number,[10]; [15],0.66
same,normalised cell number,[10]; [16],0.76
same,fold change,[11]; [17],0.979 (inactive)
same,fold change,[11]; [18],0.754
same,cell count,[11]; [19],8430
same,cell count,[11]; [20],8620
same,z-score,[12]; [21],0.328 (inactive)
same,z-score,[12]; [22],0.121
same,remaining NAD,[13],10 nM (inactive)
CC(C(=O)O)c1ccc2c(c1)Cc1cccnc1O2 (stereo unspecified),parasite load remaining,[14],27% (inactive)
same,viability,[14],105%
same,nuclear beta-catenin stimulation,[2]; at 10 µM,0.4% (inactive)
same,nuclear beta-catenin stimulation,"[2]; stimulation, at 2 µM",-0.1%
same,insulin secretion stimulation,[3],4.3% (inactive)
same,viability decrease,[4],-8.3% (inactive)
same,tube area decrease,[5],-14.8% (inactive)
same,GLP1 secretion stimulation,[6],-2.7% (inactive)
same,inhibition of viability,[7],-12% (inactive)
same,viability decrease (inhibition),[8],18.6% (inactive)
same,viability decrease (inhibition),[9],9.3% (inactive)
same,red/green cell ratio (normalised),[10],0.99 (inactive)
same,normalised cell number,[10]; [15],0.91
same,normalised cell number,[10]; [16],0.9
same,fold change,[11]; [17],1 (inactive) and 0.866 (inactive)
same,fold change,[11]; [18],0.334 and 1.75
same,cell count,[11]; [19],3140 and 9560
same,cell count,[11]; [20],3140 and 11000
same,z-score,[12]; [21],-0.199 (inactive) and 0.41 (inactive) and -0.18 (inactive)
same,z-score,[12]; [22],0.0831 and 0.15 and -0.741
same,remaining NAD,[13],10 nM (inactive)
O=C(O)c1cc(-c2ccccc2)nc2ccccc12,nuclear beta-catenin stimulation,[2]; at 10 µM,2.1% (inactive)
same,nuclear beta-catenin stimulation,"[2]; stimulation, at 2 µM",0.6%
same,insulin secretion stimulation,[3],-1.6% (inactive)
same,viability decrease,[4],5.55% (inactive)
same,tube area decrease,[5],1.3% (inactive)
same,GLP1 secretion stimulation,[6],4.2% (inactive)
same,inhibition of viability,[7],-8.1% (inactive)
same,viability decrease (inhibition),[8],27.9% (inactive)
same,viability decrease (inhibition),[9],8.8% (inactive)
same,red/green cell ratio (normalised),[10],0.87 (inactive)
same,normalised cell number,[10]; [15],0.9
same,normalised cell number,[10]; [16],0.78
same,fold change,[11]; [17],0.909 (inactive) and 0.965 (inactive)
same,fold change,[11]; [18],0.94 and 1.19
same,cell count,[11]; [19],8690 and 8580
same,cell count,[11]; [20],9560 and 8890
same,z-score,[12]; [21],-0.261 (inactive)
same,z-score,[12]; [22],-0.139
same,remaining NAD,[13],10 nM (inactive)
